# Results filed as inconclusive are left out. Active and inactive are the calls of the source. The calls were made as follows: active = hit-call score of the fitted dose curve at least 0.9, where 1 is the maximum; inconclusive = response in the unintended direction; inactive = score below 0.9.
# Tests used:
# [1] = TOX21_p53_BLA_p5_viability: Viability Assessment in the Tox21 HCT-116 p53 Agonism Beta-lactamase Assay, Phase 5 (AID 2283600)
# Method in brief: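 Decreased CellTiter-Glo luminescence denotes lost viability. Exposure: 16 h at 37C, 5% CO2, with compounds from DMSO stocks diluted 217-fold in wells of 4000 cells.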
# [2] = target: Cellular tumor antigen p53 (Homo sapiens) (UniProt P04637); assay: TOX21_p53_BLA_p4_ratio: Tox21 HCT-116 p53 Agonism Beta-lactamase Assay, Ratio, Phase 4 (AID 2283601)
# Cellular tumor antigen p53 (Homo sapiens), sequence (P04637 whole entry, looked up): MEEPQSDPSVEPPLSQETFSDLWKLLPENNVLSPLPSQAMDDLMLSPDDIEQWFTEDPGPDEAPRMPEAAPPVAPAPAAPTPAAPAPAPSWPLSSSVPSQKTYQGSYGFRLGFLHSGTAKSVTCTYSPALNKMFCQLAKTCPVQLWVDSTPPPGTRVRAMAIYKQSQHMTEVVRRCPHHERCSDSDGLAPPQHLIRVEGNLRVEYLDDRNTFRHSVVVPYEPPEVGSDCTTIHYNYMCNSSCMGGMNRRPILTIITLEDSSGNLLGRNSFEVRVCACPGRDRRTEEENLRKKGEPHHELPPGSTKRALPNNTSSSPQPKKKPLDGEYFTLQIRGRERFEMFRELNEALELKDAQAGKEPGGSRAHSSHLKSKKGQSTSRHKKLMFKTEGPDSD
# Method in brief: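 HCT116 cells carrying an inducible beta-lactamase reporter were plated at 4000 cells/well, rested 5 h, then exposed to compounds in DMSO (217-fold dilution) for 16 h at 37C. CCF4-AM substrate was loaded 2 h at room temperature; 460/530 nm emission ratio scored gain-of-signal versus DMSO.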
SMILES,outcome [1],outcome [2]
CCCCCCCC(=O)N(C)C,inactive,inactive
ClCCOCCOCCCl,inactive,inactive
Cc1ccncc1,inactive,inactive
CCOC(=O)CCCCCCCCC(=O)OCC,inactive,inactive
COC(=O)c1cccc(C(=O)OC)c1,inactive,inactive
CCO[Si](CC)(OCC)OCC,inactive,inactive
CCCCOC(=O)C(C)OC(=O)CCC (stereo unspecified),inactive,inactive
CCCCCCCCCOS(=O)(=O)O,inactive,inactive
C=C(C)C(=O)OCCC[Si](OC)(OC)OC,inactive,inactive
O=S(=O)(O)CCCN1CCOCC1,inactive,inactive
c1ccc(OCCOc2ccccc2)cc1,inactive,inactive
COc1ccc2[nH]cc(CCNC(C)=O)c2c1,inactive,inactive
CCCCCCCCOS(=O)(=O)O,inactive,inactive
CC(CO)c1ccccc1 (stereo unspecified),inactive,inactive
CCC(C)(C)c1cc(O)c(C(C)(C)CC)cc1O,inactive,inactive
c1coc(CNc2ncnc3nc[nH]c23)c1,inactive,inactive
FC(F)(F)c1ccc(Cl)c(Cl)c1,inactive,inactive
CC(CCO)CC(C)(C)C (stereo unspecified),inactive,inactive
NCCN1CCNCC1,inactive,inactive
O=S(=O)(O)c1cc(S(=O)(=O)O)c2c(N=Nc3ccccc3)c(O)ccc2c1,inactive,inactive
CCCCCC(=O)O[C@]1(C(C)=O)CC[C@H]2[C@@H]3CCC4=CC(=O)CC[C@]4(C)[C@H]3CC[C@@]21C,inactive,inactive
CCCCCCC(O)CCOC(C)=O (stereo unspecified),inactive,inactive

SMILES,outcome [1],outcome [2]
O=C(OCc1ccccc1)c1ccccc1O,inactive,inactive
C=CCS(=O)(=O)O,inactive,inactive
CC(=O)c1ccc2ccccc2c1,inactive,inactive
[Na+],inactive,inactive
CC1=CC(C)C(C=O)C(C)C1 (stereo unspecified) (tested in a mixture with another compound),inactive,inactive
O=C(O)C1=NN(c2ccc(S(=O)(=O)O)cc2)C(=O)C1,inactive,inactive
CCCCCC1C(=O)CCC1CC(=O)OC (stereo unspecified),inactive,inactive
O=[N+]([O-])c1cc(N(CCO)CCO)ccc1NCCO,inactive,inactive
CC(=O)c1ccc(O)cc1,inactive,inactive
CCCCCCOC(C)=O,inactive,inactive
CC(=O)CCc1ccc(O)cc1,inactive,inactive
NC(=O)c1cnccn1,inactive,inactive
CN(C)CCCNCCCN(C)C,inactive,inactive
CC(=O)C1=C(C)[C@@H]2C[C@@]3(C1)[C@H](C)CC[C@H]3C2(C)C,inactive,inactive
CCOc1ccc(NC(C)=O)cc1,inactive,inactive
Cc1ccc(C(C)(C)O)cc1,inactive,inactive
CC(=O)Oc1c(C)c(C)c2c(c1C)CC[C@@](C)(CCC[C@H](C)CCC[C@H](C)CCCC(C)C)O2,inactive,inactive
CCC(C)COC(=O)CC(C)C (stereo unspecified),inactive,inactive
C1=COCCC1,inactive,inactive
COc1ccc(OC)cc1,inactive,inactive
C=COCC1CCC(COC=C)CC1 (stereo unspecified),inactive,inactive
